BJeLR viab HTS = compounds reducing viability of BJeLR cells; actives 0.64% (n = 30,000); viability loss activity score, % (test concentration not listed); BJeLR fibroblasts viability, CellTiterGlo ATP luminescence, 48 h; HRASV12, hTERT and SV40 LT/ST transformed; in the data active means viability loss activity score above about 50%; inconclusive means no clear call, values can overlap the other calls; inactive means below about 35%;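 further: higher score means fewer live cells and less ATP luminescence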
MITF inhib = inhibitors of MITF. TRPM1 promoter luciferase, luminescence, 24 h. inhibition, % (no concentration beside the values). actives 0.28% (n = 37,000); in the data active means inhibition above about 85%; inconclusive means no clear call, values can overlap the other calls; inactive means below about 68%;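 further: human melanocyte line stably carrying TRPM1 promoter luciferase reporter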
Hedgehog inh = Sonic Hedgehog pathway inhibition; Shh-LIGHT2 Gli-luciferase reporter, 30 h; inhibition, % (no concentration beside the values); actives 2.1% (n = 22,000);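 active means mean inhibition across valid replicates above about 65%, limit read from the data; inconclusive means mean under the limit, yet half or more replicates past it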;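 further: pathway switched on by Shh-conditioned medium diluted 1 in 25 in low serum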
A number is an active result. Shown is part of a subset that was picked to be rich in hits.

`C=C1C(=O)O[C@H]2[C@H]1[C@@H](OC(=O)/C(C)=C\C)C(OC(C)=O)/C(C(=O)OC)=C\CC[C@@]1(C)O[C@H]21` (stereo partly specified) gave BJeLR viab HTS 68.1, MITF inhib inactive and Hedgehog inh inactive.
COc1cc(=O)oc([C@@]2(C)O[C@H]2/C(C)=C\C(C)=C\[C@@]2(C)O[C@@H](C)[C@]3(C)OC23)c1C (stereo partly specified) was read as BJeLR viab HTS inactive, MITF inhib inactive and Hedgehog inh inactive.
Screening O=C(NCc1cccs1)c1ccc2c(c1)N(Cc1ccccc1)C(=O)CS2 returned BJeLR viab HTS inactive.
For CC1(C)O[C@H]2CC(=O)OC[C@@]23[C@H]1CC(=O)[C@@]1(C)C2=CC(=O)O[C@@H](c4ccoc4)[C@]2(C)CC[C@@H]13 the results were BJeLR viab HTS inactive, MITF inhib inactive and Hedgehog inh inactive.
`C[C@H]1CC[C@@H]2[C@@H](C(=O)c3c(O)c([C@]4(O)CC[C@@H](O)[C@H]5O[C@H]54)c[nH]c3=O)[C@@H](C)C=C[C@H]2C1` gave BJeLR viab HTS 53.8, MITF inhib inactive and Hedgehog inh 95.9.
`C[C@@H]1CN([C@H](C)CO)C(=O)c2cc(NC(=O)Nc3ccc(F)cc3)ccc2O[C@H]1CN(C)Cc1ccc(Cl)c(Cl)c1` gave BJeLR viab HTS inactive, MITF inhib inactive and Hedgehog inh inactive.
`C=C(CO)C(=O)O[C@H]1C[C@@]23O[C@@H]2CC/C(=C/[C@H]2OC(=O)C(=C)[C@H]12)CO[C@@H]3O` gave BJeLR viab HTS inactive, MITF inhib inactive and Hedgehog inh inactive.
`CC(=O)Nc1ncc2c(n1)CC(c1ccccc1)CC2=O` (stereo unspecified) gave BJeLR viab HTS inactive.
For Fc1cccc(Cl)c1CSC1=NCCN1 the results were BJeLR viab HTS inactive, MITF inhib inactive and Hedgehog inh inactive.
For C=C(C)C(=O)O[C@H]1[C@H]2C(=C)C(=O)O[C@@H]2C[C@@H](C)[C@@H]2O[C@@H]2C(=O)[C@](C)(O)[C@@H]1OC(=O)C(=C)C the results were BJeLR viab HTS 79.7, MITF inhib inactive and Hedgehog inh 99.8.
CC(C)CCNC(=O)c1ccc2c(c1)N(Cc1ccccc1)CCS2 was read as BJeLR viab HTS inactive.
Cc1noc(C)c1NC(=O)N(C)C[C@@H]1Oc2ccc(NC(=O)CCN3CCOCC3)cc2CC(=O)N([C@H](C)CO)C[C@H]1C was read as MITF inhib inactive and Hedgehog inh inactive.
Screening C[C@@H]1CCCCO[C@@H](CN(C)C(=O)Nc2ccc(C(F)(F)F)cc2)[C@@H](C)CN([C@H](C)CO)C(=O)c2cc(NS(=O)(=O)c3ccc(F)cc3)ccc2O1 returned MITF inhib inactive and Hedgehog inh 98.1.
`C=CC1(C)C=C2CCC3C(C)(C)C(O[C@@H]4O[C@@H](CO)[C@H](O)[C@H]4O)CCC3(C)C2CC1O[C@@H]1O[C@H](CO)[C@@H](O)[C@H](O)[C@H]1O` (stereo partly specified) gave Hedgehog inh 99.
For OC(CNCc1ccc2c(c1)OCO2)COc1ccc(-c2csnn2)cc1 (stereo unspecified) the results were BJeLR viab HTS inactive.
`C=CC1(C)C=C2CCC3C(C)(C)C(O[C@@H]4O[C@@H](CO)[C@H](O)[C@H]4O)CCC3(C)C2CC1O[C@@H]1O[C@H](C)[C@H](O)[C@H](O)[C@H]1O` (stereo partly specified) gave BJeLR viab HTS inactive, MITF inhib inactive and Hedgehog inh inactive.
For CC(=O)OC[C@H]1O[C@@H](Oc2cc(OC(C)=O)c3c(=O)cc(-c4ccc(OC(C)=O)cc4)oc3c2)[C@H](OC(C)=O)[C@@H](OC(C)=O)[C@@H]1OC(C)=O the results were BJeLR viab HTS inactive, MITF inhib inactive and Hedgehog inh 64.7.
CC(C)CC1NC(=O)C(CC(C)C)N(O[C@@H]2O[C@H](COC(=O)CCC(=O)O)[C@@H](O)[C@H](O)[C@H]2O)C1=O (stereo partly specified) was read as BJeLR viab HTS inactive, MITF inhib inactive and Hedgehog inh 74.1.
`S=C(Nc1ccc(Cl)cc1)N1CCSC1c1ccc(Br)cc1` (stereo unspecified) gave BJeLR viab HTS inactive.
C[C@@H]1CN([C@@H](C)CO)C(=O)c2cc(NC(=O)Nc3ccc(F)cc3)ccc2O[C@@H]1CN(C)Cc1ccc(Cl)c(Cl)c1 was read as BJeLR viab HTS inactive, MITF inhib inactive and Hedgehog inh 85.
For O=C(NCc1ccc2c(c1)OCO2)c1cccc2ccccc12 the results were BJeLR viab HTS inactive.
`Cc1ccc(S(=O)(=O)N(C)C[C@H]2Oc3c(NC(=O)Nc4ccc(C(F)(F)F)cc4)cccc3C(=O)N([C@@H](C)CO)C[C@H]2C)cc1` gave BJeLR viab HTS inactive, MITF inhib inactive and Hedgehog inh inactive.
O=S(=O)(NCCNC/C=C/c1ccc(Br)cc1)c1cccc2cnccc12 was read as BJeLR viab HTS inactive, MITF inhib inactive and Hedgehog inh 81.0.
`COc1ccc(/C=C2\C(=O)C3(C)CCC2C3(C)C)cc1` (stereo unspecified) gave BJeLR viab HTS inactive.
CC1(C)CC[C@]2(C(=O)O)CC[C@]3(C)C(=CCC4[C@@]5(C)CC[C@H](O[C@@H]6O[C@H](CO)[C@@H](O)[C@H](O)[C@H]6O)C(C)(C)C5CC[C@]43C)[C@@H]2C1 (stereo partly specified) was read as BJeLR viab HTS inactive, MITF inhib inactive and Hedgehog inh 89.
For CCC(Sc1nc(Nc2ccc(F)cc2)c2ccccc2n1)C(=O)Nc1ccc2c(c1)OCO2 (stereo unspecified) the results were BJeLR viab HTS inactive.
Screening C=C1C(=O)O[C@@H]2[C@H]1[C@H](O)C[C@]1(C)[C@@H](O)CC=C(C)[C@@H]21 returned BJeLR viab HTS inactive, MITF inhib inactive and Hedgehog inh inactive.
Screening Cc1nc(-c2c(C(=O)NN)noc2C)cs1 returned BJeLR viab HTS inactive.
`Cc1nc(-c2ccc(S(=O)(=O)N3CCCc4ccccc43)s2)cs1` gave BJeLR viab HTS 56.1.
Screening C[C@H](CO)N1C[C@H](C)[C@H](CN(C)Cc2ccc(C(F)(F)F)cc2)Oc2ccc(NC(=O)Nc3ccc(C(F)(F)F)cc3)cc2C1=O returned BJeLR viab HTS inactive and MITF inhib inactive.
Screening CC(Sc1nc(-c2ccccc2)cc(C(F)(F)F)n1)C(=O)NCc1ccccc1 (stereo unspecified) returned BJeLR viab HTS inactive.
`C[C@@H]1CCCCO[C@H](CN(C)Cc2ccc(C(F)(F)F)cc2)[C@@H](C)CN([C@H](C)CO)C(=O)c2cc(NC(=O)C3CCCCC3)ccc2O1` gave MITF inhib inactive and Hedgehog inh 66.
For Cc1ccc(NC(=O)CCn2nnc(-c3ccc(OCc4ccccc4F)cc3)n2)cc1C the results were BJeLR viab HTS inactive.
Screening O=C(COc1ccc(Br)cc1)NCC1CCCO1 (stereo unspecified) returned BJeLR viab HTS inactive, MITF inhib inactive and Hedgehog inh inactive.
For Cc1cc(SCC(=O)Nc2sc3c(c2C#N)CCCC3)nc2ccccc12 the results were MITF inhib inactive.
`C=C(C)C(=O)O[C@H]1C[C@@]2(C)OC(=CC2=O)/C(COC(C)=O)=C\[C@H]2OC(=O)C(=C)C12` (stereo partly specified) gave BJeLR viab HTS 61.3, MITF inhib inactive and Hedgehog inh inconclusive.
`CCC(Cc1ccccc1)NS(=O)(=O)c1ccc2c(c1)CC(C)N2C(=O)C1CC1` (stereo unspecified) gave BJeLR viab HTS inactive.
